Assay results from PubChem BioAssay (EPA / NIEHS).
The source made the active and inactive calls. Rule for the calls: active = hit-call score of the fitted dose curve at least 0.9, where 1 is the maximum; inactive = score below 0.9.

Assays:
[1] = ATG_GRE_CIS: Attagene CIS-FACTORIAL HepG2 Assay for human Glucocorticoid Response Elements (GRE) (AID 2282947); details: HepG2 GRE cis-reporter, Attagene multiplex mRNA; actives raise or lower the signal
Method in brief: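 Assay uses human hepatoma HepG2 cells transfected with cis-promoter reporter units, exposed 24 h. mRNA from reporters detected by RT-PCR plus capillary electrophoresis; DMSO serves as negative control and baseline.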

[2] = ATG_ISRE_CIS: Attagene CIS-FACTORIAL HepG2 Assay for human Interferon Regulatory Factor 1 (IRF1) binding to an Interferon-Stimulated Response Element (ISRE) (AID 2282948); details: HepG2 ISRE cis-reporter (Attagene), mRNA transcription readout; actives raise or lower the signal
Method in brief: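 HepG2 cells transiently transfected with multiplexed cis-promoter reporter units; after 24 h compound exposure, reporter mRNA quantified by RT-PCR, FAM labelling, HpaI digestion and capillary electrophoresis. Bidirectional fit versus DMSO baseline.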

[3] = ATG_M_32_CIS: Attagene CIS-FACTORIAL HepG2 Assay for M32 Transcription Factor (Internal Marker) (AID 2282949); details: HepG2 Attagene cis-factorial M32 reporter, mRNA; actives raise or lower the signal;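 note: background control marker of the multiplexed CIS panel rather than a real target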
Method in brief: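 Following 24 h chemical exposure of HepG2 cells transiently expressing cis-promoter reporter constructs, reporter transcript levels were determined by RT-PCR with fluorescent labelling and capillary electrophoresis, then fitted bidirectionally against DMSO.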

[4] = ATG_M_06_CIS: Attagene CIS-FACTORIAL HepG2 Assay for M06 Transcription Factor (Internal Marker) (AID 2282950); details: HepG2 Attagene CIS-FACTORIAL M06 internal marker reporter; actives raise or lower the signal
Method in brief: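 HepG2 liver cells, 24 h exposure. Reporter transcripts from transfected cis-element constructs quantified by RT-PCR/capillary electrophoresis fluorescence. Bidirectional curve fit against DMSO.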

[5] = target: Hepatocyte nuclear factor 6 (Homo sapiens) (UniProt Q9UBC0); test: ATG_HNF6_CIS: Attagene CIS-FACTORIAL HepG2 Assay for human Hepatocyte Nuclear Factor 6 (HNF6) (AID 2282952); details: HepG2 Attagene cis-factorial HNF6 reporter transcription; actives raise or lower the signal
Hepatocyte nuclear factor 6 (Homo sapiens), sequence (Q9UBC0 whole entry, looked up, the tested form may be a part): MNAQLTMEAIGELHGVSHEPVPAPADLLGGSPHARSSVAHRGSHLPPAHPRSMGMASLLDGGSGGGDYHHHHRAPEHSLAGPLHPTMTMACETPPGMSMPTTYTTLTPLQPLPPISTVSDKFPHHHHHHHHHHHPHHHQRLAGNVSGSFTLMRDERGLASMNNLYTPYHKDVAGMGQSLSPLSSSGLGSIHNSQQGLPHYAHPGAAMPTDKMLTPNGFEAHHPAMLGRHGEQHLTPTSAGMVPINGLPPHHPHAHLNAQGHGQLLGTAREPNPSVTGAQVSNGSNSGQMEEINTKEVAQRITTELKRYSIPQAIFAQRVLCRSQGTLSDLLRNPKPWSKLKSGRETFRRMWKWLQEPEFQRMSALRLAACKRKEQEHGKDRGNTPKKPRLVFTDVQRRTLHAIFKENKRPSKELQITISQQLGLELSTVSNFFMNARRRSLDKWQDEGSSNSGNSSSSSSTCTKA
Method in brief: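 HepG2 cells transiently transfected with cis-element-driven multiplexed reporter units measuring endogenous transcription factor activity. After 24 h exposure, reporter mRNA quantified by RT-PCR, FAM-labelled fragments and capillary electrophoresis; bidirectional fitting versus DMSO.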

[6] = target: Heat shock factor protein 1 (Homo sapiens) (UniProt Q00613); test: ATG_HSE_CIS: Attagene CIS-FACTORIAL HepG2 Assay for human Heat Shock Transcription Factor 1 (HSE) (AID 2282953); details: HepG2 HSE cis-reporter, Attagene RNA transcription; actives raise or lower the signal
Heat shock factor protein 1 (Homo sapiens), sequence (Q00613 whole entry, looked up, the tested form may be a part): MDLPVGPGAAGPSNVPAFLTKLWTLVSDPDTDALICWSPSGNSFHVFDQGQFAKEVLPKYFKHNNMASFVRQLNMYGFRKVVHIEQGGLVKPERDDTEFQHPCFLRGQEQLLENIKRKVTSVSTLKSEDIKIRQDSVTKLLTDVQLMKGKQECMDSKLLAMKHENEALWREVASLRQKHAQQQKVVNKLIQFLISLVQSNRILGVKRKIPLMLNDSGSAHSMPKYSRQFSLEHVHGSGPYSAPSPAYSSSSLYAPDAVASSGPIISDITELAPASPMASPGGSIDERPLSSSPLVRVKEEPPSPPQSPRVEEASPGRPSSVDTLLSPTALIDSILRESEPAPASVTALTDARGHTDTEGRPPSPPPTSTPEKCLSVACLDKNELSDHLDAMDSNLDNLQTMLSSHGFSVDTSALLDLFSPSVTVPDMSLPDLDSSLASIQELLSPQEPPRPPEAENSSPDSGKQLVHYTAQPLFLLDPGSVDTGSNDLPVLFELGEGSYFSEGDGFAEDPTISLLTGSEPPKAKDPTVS
Method in brief: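 Endogenous transcription factor activity captured via cis-promoter reporter units transfected into HepG2; treatment lasted 24 h. Fluorescence intensity of reporter fragments analysed with bidirectional curve fitting, DMSO baseline.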

[7] = ATG_MRE_CIS: Attagene CIS-FACTORIAL HepG2 Assay for human Metal Responsive Element (MRE) (AID 2282954); details: HepG2 MRE cis-reporter transcription, Attagene multiplex; actives raise or lower the signal
Method in brief: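 After a 24 h chemical exposure, transiently transfected HepG2 cells yield RNA whose reporter sequences are amplified, FAM-labelled and sized by capillary electrophoresis. Curves are fitted bidirectionally relative to DMSO.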

[8] = ATG_PBREM_CIS: Attagene CIS-FACTORIAL HepG2 Assay for human Phenobarbital-responsive Enhancer Module (PBREM) (AID 2282955); details: HepG2 PBREM cis-reporter, Attagene multiplexed transcription; actives raise or lower the signal
Method in brief: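 Reporter mRNA read by RT-PCR, 6-FAM primer extension, HpaI digestion and capillary electrophoresis. Transfected HepG2 cells, 24 h compound exposure. Gain or loss of signal fitted bidirectionally relative to DMSO baseline.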

[9] = target: Hypoxia-inducible factor 1-alpha (Homo sapiens) (UniProt Q16665); test: ATG_HIF1a_CIS: Attagene CIS-FACTORIAL HepG2 Assay for human Hypoxia Inducible Factor 1 (HIF1A) (AID 2282951); details: HepG2 Attagene cis-factorial HIF1a reporter transcription; actives raise or lower the signal
Hypoxia-inducible factor 1-alpha (Homo sapiens), sequence (Q16665 whole entry, looked up): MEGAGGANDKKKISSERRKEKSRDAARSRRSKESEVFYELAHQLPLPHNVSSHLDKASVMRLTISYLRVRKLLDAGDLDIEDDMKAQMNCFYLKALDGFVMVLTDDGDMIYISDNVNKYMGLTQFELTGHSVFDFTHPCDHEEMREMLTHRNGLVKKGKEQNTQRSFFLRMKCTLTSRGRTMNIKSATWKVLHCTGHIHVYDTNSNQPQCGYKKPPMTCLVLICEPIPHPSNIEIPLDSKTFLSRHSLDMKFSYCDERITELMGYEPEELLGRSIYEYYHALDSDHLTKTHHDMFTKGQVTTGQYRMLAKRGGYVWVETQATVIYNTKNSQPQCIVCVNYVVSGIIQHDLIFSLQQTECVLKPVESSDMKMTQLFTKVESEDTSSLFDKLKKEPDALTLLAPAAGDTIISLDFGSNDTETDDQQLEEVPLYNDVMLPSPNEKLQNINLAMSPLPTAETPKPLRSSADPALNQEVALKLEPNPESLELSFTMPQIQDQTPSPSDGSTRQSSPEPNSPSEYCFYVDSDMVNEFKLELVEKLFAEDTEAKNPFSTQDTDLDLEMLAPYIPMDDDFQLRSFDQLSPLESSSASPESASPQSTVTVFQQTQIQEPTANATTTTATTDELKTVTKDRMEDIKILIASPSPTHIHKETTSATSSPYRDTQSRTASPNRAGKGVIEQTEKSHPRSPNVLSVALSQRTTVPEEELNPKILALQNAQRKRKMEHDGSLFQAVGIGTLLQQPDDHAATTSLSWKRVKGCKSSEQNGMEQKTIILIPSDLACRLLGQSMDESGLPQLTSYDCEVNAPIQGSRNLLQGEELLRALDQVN
Method in brief: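 RT-PCR/capillary electrophoresis fluorescence readout of reporter transcripts from endogenous-TF-driven cis elements in transfected HepG2 cells, 24 h exposure; activity fitted in both directions against DMSO controls.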

Measured: AC50

C[C@]12C=CC(=O)C=C1CC[C@@H]1[C@@H]2[C@@H](O)C[C@@]2(C)[C@H]1CC[C@]2(O)C(=O)CO
active: [1] 0.394 µM
not listed: [9]
inactive: all other assays above

C[Si](C)O[Si](C)(C)O[Si](C)(C)O[Si](C)C
not listed: [8] | [9]
inactive: all other assays above

COc1ccc(C(Cl)=C(c2ccc(OC)cc2)c2ccc(OC)cc2)cc1
not listed: [9]
inactive: all other assays above

CC1(C)[C@H]2CC[C@]1(C)C(=O)C2
not listed: [7] | [9]
inactive: all other assays above

CN(C)c1ccc(C(=N)c2ccc(N(C)C)cc2)cc1
active: [2] 23 µM | [9] 0.816 µM | [7] 6.69 µM | [8] 7.5 µM
not listed: [6]
inactive: all other assays above

C=CC(C)(CCC=C(C)C)OC(=O)C(C)C (stereo unspecified)
not listed: [8] | [9]
inactive: all other assays above

CC=CC(=O)N(CC)c1ccccc1C
not listed: [9]
inactive: all other assays above

c1ccc(-c2ccccn2)nc1
not listed: [8] | [9]
inactive: all other assays above

CC(=O)NS(=O)(=O)c1ccc(N)cc1
not listed: [9]
inactive: all other assays above

O=c1[nH]nc(-c2ccc([N+](=O)[O-])o2)o1
not listed: [2]
inactive: all other assays above

OC1CCCCCCCCCCC1
active: [7] 100 µM
not listed: [6]
inactive: all other assays above

CC(C)CC(O)Cc1ccccc1 (stereo unspecified)
not listed: [6]
inactive: all other assays above

c1c[nH]cn1
not listed: [8] | [9]
inactive: all other assays above

CCCCCCCCCCCCCCCCCC#N
not listed: [6] | [9]
inactive: all other assays above

O=C(O)c1ccccc1Nc1cccc(C(F)(F)F)c1
active: [7] 100 µM
not listed: [9]
inactive: all other assays above

NCCCN1CCN(CCCN)CC1
not listed: [9]
inactive: all other assays above

CC(=O)c1ccc2c(c1)CCCC2
not listed: [2]
inactive: all other assays above

CC1(C)S[C@@H]2[C@H](NC(=O)COc3ccccc3)C(=O)N2[C@H]1C(=O)O
not listed: [9]
inactive: all other assays above

COc1ccc(NC(C)=O)cc1N
not listed: [2]
inactive: all other assays above

Cn1c([N+](=O)[O-])cnc1COC(N)=O
not listed: [6] | [9]
inactive: all other assays above

NC(=O)OCC(COC(N)=O)c1ccccc1
not listed: [9]
inactive: all other assays above

C=CC(C)(C)C
not listed: [9]
inactive: all other assays above

Nc1ccc(N=Nc2ccccc2)c(N)n1
active: [7] 69.9 µM
not listed: [6] | [9]
inactive: all other assays above

O=c1c2ccccc2oc2ccccc12
not listed: [6] | [7]
inactive: all other assays above

O=C(Nc1ccccc1)c1ccccc1O
not listed: [7] | [9]
inactive: all other assays above

CCOCC(=O)O
not listed: [9]
inactive: all other assays above

Nc1ncn([C@@H]2O[C@H](CO)[C@@H](O)[C@H]2O)c(=O)n1
active: [2] 10.8 µM
not listed: [9]
inactive: all other assays above
